The results in this text go back to PubChem BioAssay (NCI).

This is part of a sample that, as a whole, favours compounds with a hit. Of some 79,000 tested, about 15% had one in any assay. Values without a mark were called inactive. Calls of active or inactive are those of the source. No stated cut-off is given here; in the data, active means growth inhibition above about 70%; inactive means the rest. Where a SMILES comes first, the peptide text is derived from it. [ ]: non-standard residue; d: D form. Hpg = N[CH](C(=O)O)c1ccc(O)cc1

Assay [1] can be described thus: NCI Yeast Anticancer Drug Screen. Data for the rad50 strain (AID 155).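 Further: 0% = growth of vehicle-only cultures of the same strain.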 Conditions: S. cerevisiae rad50 strain growth inhibition; at 50.0 µM; active compounds read high. The method, boiled down: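 Readout: growth inhibition relative to vehicle-treated cultures. Compound exposure was carried out in a genetically defined yeast strain deficient in DNA damage repair.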
Assay [2] is described as follows: NCI Yeast Anticancer Drug Screen. Data for the mec2-1 strain (AID 157). The following applies: S. cerevisiae mec2-1 strain, at 50.0 µM, active compounds read high. The method, boiled down: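 Compounds were applied to mec2-1 yeast cells. Their growth was then compared with that of vehicle-treated cultures to give growth inhibition.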
The nature of assay [3]: NCI Yeast Anticancer Drug Screen. Data for the sgs1 mgt1 strain (AID 161).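 Further: 0% = growth of cultures given vehicle only.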 Conditions: S. cerevisiae sgs1 mgt1 strain, at 50.0 µM, active compounds read high. The method, boiled down: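 This yeast growth screen uses a strain with defined DNA-repair lesions; compound-treated growth is compared with vehicle-treated growth.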
Assay [4] can be described thus: NCI Yeast Anticancer Drug Screen. Data for the cln2 rad14 strain (AID 165).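 Further: 0% = growth equal to vehicle treated cultures.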 The following applies: S. cerevisiae cln2 rad14 strain, at 50.0 µM, active compounds read high. The gist of the method:
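Strain: cln2 rad14 yeast, altered in cell cycle control and DNA damage repair. Read-out: growth inhibition vs vehicle.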

Assay [5] is described as follows: NCI Yeast Anticancer Drug Screen. Data for the bub3 strain (AID 167). The following applies: S. cerevisiae bub3 mutant strain, at 50.0 µM, active compounds read high. The gist of the method:
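Readout: yeast growth inhibition, expressed relative to vehicle-only wells. The test organism is a mutant strain from a panel with lesions in DNA repair or checkpoint genes.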

Assay [6] in a line: NCI Yeast Anticancer Drug Screen. Data for the mlh1 rad18 strain (AID 175). Conditions: S. cerevisiae mlh1 rad18 strain growth inhibition; at 50.0 µM; active compounds read high. The gist of the method: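 A repair-deficient yeast strain is exposed to test compound, and growth is scored relative to vehicle-treated controls.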

As to `N#CCC(CC#N)C(c1cccc2ccccc12)c1cccc2ccccc12`, the growth inhibition in assay [1] was 9.85%; in assay [2], -2.45%; in assay [3], -3.85%; in assay [4], 3.25%; in assay [5], 18.7%; in assay [6], -1.7%.

For `COc1ccc(NC(=O)C(=O)C2CNC(=O)NC2=O)c(OC)c1` (stereo unspecified), the growth inhibition was -9.2% in assay [1]; -5.8% in assay [2]; -17.6% in assay [3]; -6.65% in assay [4]; -13.1% in assay [5]; -17.3% in assay [6].

Turning to `CCOCCN1CCN(CCOCC)CC1`, the growth inhibition in assay [1] is -11.9%; in assay [2] it was -9.75%; in assay [3], -9.65%; in assay [4], -18.4%; in assay [5], 27.6%; in assay [6], 14%.

As for `CN1CCC2(CC1)C(=O)N(NC(N)=O)C(=O)C2c1ccccc1` (stereo unspecified), the growth inhibition was 15% in assay [1]; 2.15% in assay [2]; 5.7% in assay [3]; 1.2% in assay [4]; 1% in assay [5]; 13.8% in assay [6].

For the compound `Clc1ccccc1NCSC1=NCCS1`, the growth inhibition in assay [1] is 5.95%; in assay [2] it was -15.8%; in assay [3], 3.9%; in assay [4], -19.6%; in assay [5] it was -3.85%; in assay [6], 20.8%.

As for `CC(/C=N/NC1=NCCCN1)=N\NC1=NCCCN1`, the growth inhibition in assay [1] was -7.05%; in assay [2], -8.75%; in assay [3] it was -14.3%; in assay [4], 8.25%; in assay [5], 2.9%; in assay [6], -12.2%.

Consider `CCc1ccc(C(O)C(=O)O)cc1` (stereo unspecified), for which the growth inhibition is 4.6% in assay [1]; 7.95% in assay [2]; -1.6% in assay [3]; 3.85% in assay [4]; -2.7% in assay [5]; -3.75% in assay [6].

Turning to `CCn1c(C)nc2ccccc21`, the growth inhibition is -12.7% in assay [1]; -6.55% in assay [2]; 2.5% in assay [3]; -0.5% in assay [4]; -16.1% in assay [5]; 1.5% in assay [6].

As for `CCCCCC(=O)OCC(COC(=O)CCCCC)OC(=O)CCCCC`, the growth inhibition in assay [1] is -2.65%; in assay [2], 23.1%; in assay [3], -5.05%; in assay [4], 12.6%; in assay [5] it was 10.9%; in assay [6], 20.6%.

Turning to `CCOC(=O)c1cnc2c(ccc3ncccc32)c1OCC`, the growth inhibition in assay [1] is -12.2%; in assay [2], -23.1%; in assay [3], 7.8%; in assay [4], 17.2%; in assay [5] it was 10.8%; in assay [6] it was 12.1%.

With `CC(C)c1ccc(OC(=O)Nc2c(Cl)cccc2Cl)cc1`, the growth inhibition is -18.4% in assay [1]; -27.6% in assay [2]; 5.95% in assay [3]; 5.6% in assay [4]; 7.2% in assay [5]; -3.65% in assay [6].

As for `CC(C)C1=CC2=C(C(=O)C1=O)C13CCCC(C)(C)C1CC2OC3=O` (stereo unspecified), the growth inhibition in assay [1] was 14.3%; in assay [2], -45.1%; in assay [3], 23.6%; in assay [4] it was -12.3%; in assay [5], -2.6%; in assay [6] it was 85.5% (active).

As to `CC(C)c1cc(C(C)C)c(S(=O)(=O)N/N=C2\CC3CCC2(C)C3(C)C)c(C(C)C)c1` (stereo unspecified), the growth inhibition in assay [1] was -8.7%; in assay [2], -16.9%; in assay [3], -13.3%; in assay [4] it was -4.35%; in assay [5] it was -54.5%; in assay [6], 0.65%.

As for `Oc1ccc2cccc(O)c2c1`, the growth inhibition in assay [1] is -17.6%; in assay [2], -33.6%; in assay [3], 37.5%; in assay [4], 19.9%; in assay [5], 12%; in assay [6], 3.9%.

For the compound `O=c1oc2c3ccc4ccccc4c3n(Cc3nc4ccccc4[nH]3)c2c2ccccc12`, the growth inhibition was 22.1% in assay [1]; 12.2% in assay [2]; 19.7% in assay [3]; 28.6% in assay [4]; 14.6% in assay [5]; 25.2% in assay [6].

Consider `Clc1ccc2ccc3ccc(Cl)nc3c2n1`, for which the growth inhibition in assay [1] is 18.5%; in assay [2] it was 20.4%; in assay [3], 26.4%; in assay [4] it was -18.5%; in assay [5], 8.5%; in assay [6], 9.95%.

With `Nc1cccc(OCc2nc(N)nc(N)c2-c2ccc(Cl)cc2)c1`, the growth inhibition in assay [1] is -14%; in assay [2], -14.4%; in assay [3] it was -48.9%; in assay [4], -6.6%; in assay [5] it was -36%; in assay [6] it was -20.9%.

Regarding `Cc1cc2c(c(C(=O)NCCC(=O)O)c1)Oc1c(cc(C)cc1C(=O)NCCC(=O)O)S2`, the growth inhibition in assay [1] is -26.9%; in assay [2] it was -13.6%; in assay [3], -8.2%; in assay [4] it was 3.95%; in assay [5] it was -44.1%; in assay [6], -2.65%.

Take `Cc1ccc(NC2=N/C(=C/c3ccco3)C(Cl)=N2)cc1`: the growth inhibition was -21.5% in assay [1]; -22.1% in assay [2]; 14.5% in assay [3]; -1.8% in assay [4]; 3.8% in assay [5]; -31.9% in assay [6].

For the compound `CC(C)CC(N)C(=O)NC(C(=O)O)c1ccc(O)cc1` (stereo unspecified) (H-Leu-[Hpg]-OH; configuration not given here), the growth inhibition was -5.3% in assay [1]; -10.1% in assay [2]; 3.4% in assay [3]; -20.4% in assay [4]; 2.7% in assay [5]; 15.8% in assay [6].

For the compound `CSc1nc(N(C)C)c2[nH]ncc2n1`, the growth inhibition in assay [1] is 5.25%; in assay [2] it was -0.5%; in assay [3], -3.6%; in assay [4], -10.6%; in assay [5], 19.7%; in assay [6], 3.25%.
